# Measurements reported in the supplement of paper PMC8728848.
# Only a selection was taken, and the strongest signals are over-represented in it overall.
# B1: Pbx1CASH domain (Cryptococcus neoformans) (protein)
# chain: MDETKPLWGNPRADGISLACKDSIVERNVVYDATDGAIVLFGSAGSTVKNNHVYARTRVILGGINLVDYEPWDGDYTNVKVHHNHLYALGRYFKVGIVIGPASWSDDTESVVHSASVTDNEFSGGYWGYGIVVASAKNFEVLRNKVIWDGEQGVARFSGVPGS
# Columns and labels:
# Assay in all cases: glycan array binding signal (z-score within array); higher = stronger binding
# Conditions in all cases: glycan notation: IUPAC condensed, linker removed
# [1] = molecular target: Fuc(a1-2)Gal(b1-3)GalNAc(b1-3)Gal
# In short: (§1)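 Glycan array data were curated from 3228 arrays in the Consortium for Functional Glycomics database and kept only where the protein sequence was available. Glycan names were converted to IUPAC-condensed notation, and columns mapping to the same glycan were averaged. The binding signal is a within-array Z-score, averaged across arrays of the same protein sequence at different concentrations or buffers and across linkers. Negative Z-scores can be read as non-binding.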
# [2] = molecular target: Fuc(a1-2)Gal(b1-3)GalNAc(b1-3)Gal(a1-4)Gal(b1-4)Glc
# In short: as §1
# [3] = molecular target: Fuc(a1-2)Gal(b1-3)GlcNAc(b1-3)[Gal(b1-4)GlcNAc(b1-6)]Gal(b1-4)Glc
# In short: as §1
# [4] = molecular target: Fuc(a1-2)Gal(b1-4)[Fuc(a1-3)]GlcNAc(b1-3)GalNAc
# In short: as §1
# [5] = molecular target: Fuc(a1-2)[Gal(a1-3)]Gal(b1-4)GlcNAc(b1-2)Man(a1-3)[Fuc(a1-2)[Gal(a1-3)]Gal(b1-4)GlcNAc(b1-2)Man(a1-6)]Man(b1-4)GlcNAc(b1-4)[Fuc(a1-6)]GlcNAc
# In short: as §1
# [6] = molecular target: Fuc(a1-2)[GalNAc(a1-3)]Gal(b1-4)[Fuc(a1-3)]GlcNAc
# In short: as §1
# [7] = molecular target: Fuc(a1-3)[Gal(b1-4)]GlcNAc(b1-2)Man(a1-3)[Fuc(a1-3)[Gal(b1-4)]GlcNAc(b1-2)Man(a1-6)]Man(b1-4)GlcNAc(b1-4)[Fuc(a1-6)]GlcNAc
# In short: as §1
# [8] = molecular target: Fuc(a1-3)[Gal(b1-4)]GlcNAc(b1-3)Gal(b1-3)[Fuc(a1-4)]GlcNAc
# In short: as §1
# [9] = molecular target: Fuc(a1-3)[Gal(b1-4)]GlcNAc6S
# In short: as §1
# Gal(a1-2)Gal = molecular target: Gal(a1-2)Gal
# In short: as §1
# Gal(a1-3)Gal(b1-3)GlcNAc = molecular target: Gal(a1-3)Gal(b1-3)GlcNAc
# In short: as §1
# [10] = molecular target: Gal(a1-3)Gal(b1-3)GlcNAc(b1-3)GalNAc
# In short: as §1
# [11] = molecular target: Gal(a1-3)Gal(b1-4)GlcNAc(b1-6)GalNAc
# In short: as §1
# Gal(b1-2)Gal = molecular target: Gal(b1-2)Gal
# In short: as §1
# [12] = molecular target: Gal(b1-3)GalNAc(a1-3)[Fuc(a1-2)]Gal(b1-4)Glc
# In short: as §1
# [13] = molecular target: Gal(b1-3)GalNAc(b1-3)Gal(a1-4)Gal(b1-4)Glc
# In short: as §1
# [14] = molecular target: Gal(b1-3)GlcNAc(b1-6)[Gal(b1-3)]GalNAc
# In short: as §1
# [15] = molecular target: Gal(b1-3)[Neu5Ac(a2-6)]GalNAc
# In short: as §1
# Gal(b1-4)GlcNAc(b1-2)Man = molecular target: Gal(b1-4)GlcNAc(b1-2)Man
# In short: as §1
# [16] = molecular target: Gal(b1-4)GlcNAc(b1-3)Gal(b1-4)GlcNAc(b1-2)Man(a1-3)[Gal(b1-4)GlcNAc(b1-3)Gal(b1-4)GlcNAc(b1-2)Man(a1-6)]Man(b1-4)GlcNAc(b1-4)GlcNAc
# In short: as §1
# [17] = molecular target: Gal(b1-4)GlcNAc(b1-3)Gal(b1-4)GlcNAc(b1-3)Gal(b1-4)GlcNAc(b1-2)Man(a1-3)[Gal(b1-4)GlcNAc(b1-3)Gal(b1-4)GlcNAc(b1-3)Gal(b1-4)GlcNAc(b1-2)Man(a1-6)]Man(b1-4)GlcNAc(b1-4)GlcNAc
# In short: as §1
# [18] = molecular target: Gal(b1-4)GlcNAc(b1-3)Gal(b1-4)GlcNAc(b1-3)Gal(b1-4)GlcNAc(b1-3)Gal(b1-4)GlcNAc(b1-3)Gal(b1-4)GlcNAc(b1-2)Man(a1-3)[Gal(b1-4)GlcNAc(b1-3)Gal(b1-4)GlcNAc(b1-3)Gal(b1-4)GlcNAc(b1-3)Gal(b1-4)GlcNAc(b1-3)Gal(b1-4)GlcNAc(b1-2)Man(a1-6)]Man(b1-4)GlcNAc(b1-4)[Fuc(a1-6)]GlcNAc
# In short: as §1
# [19] = molecular target: Gal(b1-4)GlcNAc(b1-3)Gal(b1-4)GlcNAc(b1-3)[Gal(b1-4)GlcNAc(b1-3)Gal(b1-4)GlcNAc(b1-6)]GalNAc
# In short: as §1
# [20] = molecular target: Gal(b1-4)GlcNAc(b1-3)Gal(b1-4)GlcNAc(b1-6)[Gal(b1-3)]GalNAc
# In short: as §1
# GalNAc(b1-4)GlcNAc = molecular target: GalNAc(b1-4)GlcNAc
# In short: as §1
# GalNAc3S(b1-4)GlcNAc = molecular target: GalNAc3S(b1-4)GlcNAc
# In short: as §1
# Glc(a1-4)Glc = molecular target: Glc(a1-4)Glc
# In short: as §1
# GlcA(b1-6)Gal = molecular target: GlcA(b1-6)Gal
# In short: as §1
# [21] = molecular target: GlcNAc(a1-4)Gal(b1-3)GlcNAc
# In short: as §1
# [22] = molecular target: GlcNAc(a1-4)Gal(b1-4)GalNAc
# In short: as §1
# [23] = molecular target: GlcNAc(a1-6)Gal(b1-4)GlcNAc
# In short: as §1
# [24] = molecular target: GlcNAc(b1-2)Man(a1-3)[GlcNAc(b1-2)Man(a1-6)]Man(b1-4)GlcNAc(b1-4)GlcNAc
# In short: as §1
# [25] = molecular target: GlcNAc(b1-3)Gal(b1-4)GlcNAc(b1-3)Gal(b1-4)GlcNAc(b1-2)Man(a1-3)[GlcNAc(b1-3)Gal(b1-4)GlcNAc(b1-3)Gal(b1-4)GlcNAc(b1-2)Man(a1-6)]Man(b1-4)GlcNAc(b1-4)GlcNAc
# In short: as §1
# [26] = molecular target: GlcNAc(b1-3)Gal(b1-4)GlcNAc(b1-6)[GlcNAc(b1-3)Gal(b1-3)]GalNAc
# In short: as §1
# [27] = molecular target: GlcNAc(b1-3)Gal(b1-4)GlcNAc(b1-6)[GlcNAc(b1-3)]Gal(b1-4)GlcNAc
# In short: as §1
# GlcNAc(b1-3)Man = molecular target: GlcNAc(b1-3)Man
# In short: as §1
# Kdn(a2-3)Gal(b1-3)GlcNAc = molecular target: Kdn(a2-3)Gal(b1-3)GlcNAc
# In short: as §1
# [28] = molecular target: Man(a1-3)[Man(a1-6)]Man(a1-6)[Man(a1-3)]Man
# In short: as §1
# [29] = molecular target: Man(a1-3)[Man(a1-6)]Man(b1-4)GlcNAc(b1-4)GlcNAc
# In short: as §1
# Man(b1-4)GlcNAc = molecular target: Man(b1-4)GlcNAc
# In short: as §1
# Neu5Ac(a2-3)Gal = molecular target: Neu5Ac(a2-3)Gal
# In short: as §1
# [30] = molecular target: Neu5Ac(a2-3)Gal(b1-3)GlcNAc6S
# In short: as §1
# [31] = molecular target: Neu5Ac(a2-3)Gal(b1-4)GlcNAc(b1-2)Man
# In short: as §1
# [32] = molecular target: Neu5Ac(a2-3)Gal(b1-4)GlcNAc(b1-3)Gal(b1-3)GlcNAc
# In short: as §1
# [33] = molecular target: Neu5Ac(a2-3)Gal(b1-4)GlcNAc(b1-3)Gal(b1-4)GlcNAc(b1-2)Man(a1-3)[Neu5Ac(a2-3)Gal(b1-4)GlcNAc(b1-3)Gal(b1-4)GlcNAc(b1-2)Man(a1-6)]Man(b1-4)GlcNAc(b1-4)GlcNAc
# In short: as §1
# [34] = molecular target: Neu5Ac(a2-3)Gal(b1-4)GlcNAc(b1-3)Gal(b1-4)GlcNAc(b1-3)Gal(b1-4)GlcNAc(b1-2)Man(a1-3)[Neu5Ac(a2-3)Gal(b1-4)GlcNAc(b1-3)Gal(b1-4)GlcNAc(b1-3)Gal(b1-4)GlcNAc(b1-2)Man(a1-6)]GalNAc
# In short: as §1
# Neu5Ac(a2-6)Gal(b1-4)Glc = molecular target: Neu5Ac(a2-6)Gal(b1-4)Glc
# In short: as §1
# [35] = molecular target: Neu5Ac(a2-6)Gal(b1-4)GlcNAc
# In short: as §1
# [36] = molecular target: Neu5Ac(a2-6)Gal(b1-4)GlcNAc(b1-2)Man(a1-6)[Gal(b1-4)GlcNAc(b1-2)Man(a1-3)]Man(b1-4)GlcNAc(b1-4)GlcNAc
# In short: as §1
# [37] = molecular target: Neu5Ac(a2-6)Gal(b1-4)GlcNAc(b1-3)Gal(b1-4)GlcNAc(b1-3)Gal(b1-4)GlcNAc(b1-2)Man(a1-3)[Neu5Ac(a2-6)Gal(b1-4)GlcNAc(b1-3)Gal(b1-4)GlcNAc(b1-3)Gal(b1-4)GlcNAc(b1-2)Man(a1-6)]GalNAc
# In short: as §1
# [38] = molecular target: Neu5Gc(b2-6)Gal(b1-4)GlcNAc
# In short: as §1
binder,measurement,setting,value
B1,glycan array binding signal (z-score),[1],1.37
same,glycan array binding signal (z-score),[2],0.581
same,glycan array binding signal (z-score),[3],0.324
same,glycan array binding signal (z-score),[4],2.39
same,glycan array binding signal (z-score),[5],-0.277
same,glycan array binding signal (z-score),[6],-0.042
same,glycan array binding signal (z-score),[7],-0.469
same,glycan array binding signal (z-score),[8],0.08
same,glycan array binding signal (z-score),[9],0.01
same,glycan array binding signal (z-score),Gal(a1-2)Gal,-0.625
same,glycan array binding signal (z-score),Gal(a1-3)Gal(b1-3)GlcNAc,-0.681
same,glycan array binding signal (z-score),[10],-0.095
same,glycan array binding signal (z-score),[11],-0.006
same,glycan array binding signal (z-score),Gal(b1-2)Gal,-0.215
same,glycan array binding signal (z-score),[12],0.601
same,glycan array binding signal (z-score),[13],0.926
same,glycan array binding signal (z-score),[14],1.3
same,glycan array binding signal (z-score),[15],-0.674
same,glycan array binding signal (z-score),Gal(b1-4)GlcNAc(b1-2)Man,0.337
same,glycan array binding signal (z-score),[16],5.46
same,glycan array binding signal (z-score),[17],3.17
same,glycan array binding signal (z-score),[18],-0.419
same,glycan array binding signal (z-score),[19],4.67
same,glycan array binding signal (z-score),[20],2.73
same,glycan array binding signal (z-score),GalNAc(b1-4)GlcNAc,-0.736
same,glycan array binding signal (z-score),GalNAc3S(b1-4)GlcNAc,-0.852
same,glycan array binding signal (z-score),Glc(a1-4)Glc,-0.667
same,glycan array binding signal (z-score),GlcA(b1-6)Gal,-0.6
same,glycan array binding signal (z-score),[21],-0.187
same,glycan array binding signal (z-score),[22],0.311
same,glycan array binding signal (z-score),[23],-0.894
same,glycan array binding signal (z-score),[24],0.233
same,glycan array binding signal (z-score),[25],4.67
same,glycan array binding signal (z-score),[26],0.647
same,glycan array binding signal (z-score),[27],1.15
same,glycan array binding signal (z-score),GlcNAc(b1-3)Man,0.12
same,glycan array binding signal (z-score),Kdn(a2-3)Gal(b1-3)GlcNAc,-0.869
same,glycan array binding signal (z-score),[28],-0.5
same,glycan array binding signal (z-score),[29],0.022
same,glycan array binding signal (z-score),Man(b1-4)GlcNAc,-0.348
same,glycan array binding signal (z-score),Neu5Ac(a2-3)Gal,-0.64
same,glycan array binding signal (z-score),[30],0.698
same,glycan array binding signal (z-score),[31],2.55
same,glycan array binding signal (z-score),[32],-0.104
same,glycan array binding signal (z-score),[33],2.42
same,glycan array binding signal (z-score),[34],3.29
same,glycan array binding signal (z-score),Neu5Ac(a2-6)Gal(b1-4)Glc,-0.412
same,glycan array binding signal (z-score),[35],-0.348
same,glycan array binding signal (z-score),[36],-0.843
same,glycan array binding signal (z-score),[37],3.13
same,glycan array binding signal (z-score),[38],2.35
